# IL1B secr inh: inflammasome signaling inhibition, IL-1 beta readout | THP-1 LPS/ATP IL-1B secretion, AlphaLISA, 16 h; hits give low values | AID 743279 | activity change, % at 57.5 µM | hit rate 4.7% among 360,000; in the data active = activity change below about -50%; inconclusive = mostly about -30% to -49%
#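 Secreted IL-1B measured by AlphaLISA bead assay after 16 h compound exposure of THP-1 cells; compounds (final up to 57.5 uM) added 1 h before LPS (250 ng/mL) and ATP (1.25 mM) stimulation; lower signal means less secretion.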
# DT40 TDP1 CPT: growth inhibition of DT40 Tdp1-/-;hTDP1 cells with camptothecin (screen for TDP1 inhibitors); Potency, µM (highest dose often 46.2 µM), for the others: at the top dose activity change, negative = growth inhibition, hits mostly inhibitors; hit rate 12% among 420,000; chicken DT40 Tdp1-/-;hTDP1 cells + 20 nM CPT, ATP luminescence, 48 h; also: potency is read from the fitted curve at half-maximal effect; nearly all actives have a fitted effect of over 55% in size
#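 Chicken DT40 Tdp1-/- cells complemented with human TDP1, 400 cells/well, exposed to compounds plus 20 nM camptothecin for at least 48 h at 37 C; viability read as ATP content by CellTiter-Glo luminescence.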
# uPA generation: inhibitors of cell surface uPA generation. cell surface uPA generation assay, qHTS. Potency, µM (highest dose often 38.3 µM), for inactives: at the top dose activity change, negative = inhibition, most hits filed as inhibitors. hit rate 0.31% among 330,000; active = well fitted inhibition curve with a large enough effect; inconclusive = small, poorly fitted or top-dose-only effect; inactive = no such curve, though single readings can be large or run the other way; tested in mouse RAW 264.7 cells; also: potency is read from the fitted curve at half-maximal effect; nearly all actives have a fitted effect of over 55% in size
# DT40 TDP1 no CPT: qHTS for Inhibitors of human tyrosyl-DNA phosphodiesterase 1 (TDP1): qHTS in cells in absence of CPT | DT40 Tdp1-/- hTDP1 cells, no CPT, ATP luminescence, 48 h | Potency, µM (highest dose often 46.2 µM), without a hit: at the top dose activity change, negative = growth inhibition, actives largely listed as inhibitors | hit rate 15% among 420,000; also: potency is read from the fitted curve at half-maximal effect; nearly all actives have a fitted effect of over 55% in size
#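 Chicken DT40 Tdp1-/- cells stably complemented with human TDP1 were seeded at 400 cells/well with DMSO in place of 20 nM camptothecin. After compound pinning, cells grew at least 48 hr at 37 °C; viability read by CellTiter-Glo luminescence.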
# HT1080 IDH1KD tx: kills HT-1080 cells with IDH1 knockdown; hit rate 2% among 360,000; Potency, µM (doses to about 46.1 µM), for inactives: at the top dose activity, negative = toxicity, actives largely listed as cytotoxic; AID 686971; HT-1080 IDH1 knockdown viability, ATP luminescence, 48 h;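 also: potency is read from the fitted curve at half-maximal effect; 0% = DMSO wells and -100% = cell-free medium wells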
#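 IDH1KD HT-1080 cells, 750/well, RPMI + 5% FBS; compound pinned after 2 h settling; 48 h, 37 °C; CellTiter-Glo luminescence; % activity normalised to DMSO and no-cell wells; curves fitted, classed by r2 and efficacy.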
# HT1080-NT tox: kills 2HG-producing HT-1080-NT fibrosarcoma cells | HT-1080-NT fibrosarcoma viability, CellTiter-Glo ATP luminescence, 48 h | Potency, µM (doses to about 46.1 µM), for inactives: at the highest dose activity, negative = less viability, hits mostly cytotoxic | hit rate 1.6% among 360,000;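 also: NT is the 2HG producing partner of a matched IDH1 knockdown line; potency is read from the fitted curve at half-maximal effect; 0% = DMSO-treated cells and -100% = media-only wells without cells; nearly all actives have a fitted effect of over 55% in size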
#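 HT-1080-NT; 750 cells/well; 5% FBS RPMI; 48 h compound, 37 degrees C; CellTiter-Glo luminescence; curve fitting and curve-class assignment.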
# An asterisk follows results filed as active; ? = inconclusive; . = no result shown; ! = a repeat was not active; [ ] = dose if it differs, or a comment. An excerpt weighted towards active compounds, which were near 19% of everything screened. Unless noted, calls follow the shape of the dose curve; as a rule, active = well fitted curve in the direction sought with a large enough effect; inconclusive = small, poorly fitted or top-dose-only effect, or another doubt; inactive = no such curve, though single readings can be large; an effect the other way counts as inactive or inconclusive. Unless noted, % is scaled to controls: 0 for no effect and ±100 for the full control effect.
SMILES,IL1B secr inh,DT40 TDP1 CPT,uPA generation,DT40 TDP1 no CPT,HT1080 IDH1KD tx,HT1080-NT tox
COc1ccc(S(=O)(=O)Nc2cc([N+](=O)[O-])ccc2OC)cc1,27.2,?,-1.5%,20.6µM*,16.4µM*,13µM*
N#Cc1c(Cl)cccc1Cl,.,-7.3%,.,-2.4%,.,.
COc1ccc(CC(=O)Nc2ccc3c(C(F)(F)F)cc(=O)oc3c2)cc1OC,10.3,-14.9%,1.2%,-15.8%,11.5%,10.1%
CCC(C)n1c(O)c(C=Nc2cccc(C(F)(F)F)c2)c(=O)[nH]c1=S (stereo not given),4.7,-23.9%,8.0%,3.5%,-2.3%,0.8%
COC1C(O)C(C)OC(OC2CCC3(C)C(CCC4C3C(O)CC3(C)C(C5=CC(=O)OC5)CCC43O)C2)C1O (stereo not given),0.0,1.84µM*,10.5%,2.06µM*,0.82µM*,1.46µM*
CC/C(=N\N1CCCCCC1)c1c(O)n(-c2ccc(C)cc2)c(=O)[nH]c1=O,-4.2,?,-2.4%,?,-3.5%,1.9%
O=C1CC2OCC=C3CN4CC[C@@]56c7ccccc7N1C5C2C3CC46 (stereo not given in full),.,.,.,-11.9%,.,.
CC12CC[C@H]3[C@@H](CCC4(O)C[C@H](O)CCC34/C=N/NC(=O)c3ccccc3[N+](=O)[O-])C1(O)CCC2C1=CC(=O)OC1 (stereo not given in full),?,9.5%,8.7%,-25.4%,?,?
COc1ccccc1NP1(=O)OCC(C)([N+](=O)[O-])CO1 (stereo not given),22.8,-3.3%,5.3%,-22.4%,4.6%,5.5%
C=Cc1cc(OC)c2c(c1)c(=O)oc1c2cc(OC)c2c(O)ccc(C3OC(C)C(O)C(C)(O)C3O)c21 (stereo not given),-100.5*,0.164µM*,-11.1%,0.206µM*,1.46µM*,9.2µM*
CC(C)(C)n1c(O)c(C=Nc2ccc3c(c2)CCC3)c(=O)[nH]c1=O,2.1,?,-4.0%,?,0.0%,9.9%
CSc1nc(C)c(Br)c(N2CC2)n1,-3.9,-25.4%,-4.9%,?,5.6%,1.8%
CCN(CC)c1ccc(C=C2C(=O)NC(=S)NC2=O)cc1,-97.3*,?,-4.1%,14.6µM*,?,?
CS(=O)(=O)c1ccc(C2=C(CNC(=O)c3ccncc3)[C@H]3CC[C@@H](C2)N3CCOc2ccccc2)cc1,20.2,7.1%,.,0.6%,3.6%,1.9%
COc1ccc(C(=O)N2CCN(c3nc4c(OC)cccc4s3)CC2)cc1OC,.,18.4µM*,.,14.6µM*,.,.
COc1ccc(-n2c(-c3ccccc3F)nc3ccccc3c2=O)cc1,13.2,?,.,20.6µM*,5.6%,9.1%
Nc1nnc(Sc2ncccc2[N+](=O)[O-])s1,-28.8,?,-1.7%,16.4µM*,12.1%,14.6%
CCC(=O)c1c(O)n(C2CCCCCC2)c(=O)[nH]c1=O,1.5,6.51µM*,6.9%,16.4µM*,?,-16.2%
C=CCNC(=O)c1ccccc1NC(=O)c1ccc(Cl)c(S(=O)(=O)Nc2cc(C)ccc2C)c1,26.4,18.4µM*,-15.4%,?,?,?
CN[C@@H](C)[C@H](O)c1ccccc1,.,17.8%,.,-10.6%,.,.
Cc1cc(Br)ccc1NC(=O)CN(C)C(=O)C1CCN(c2ncnc3sc(C)c(C)c23)CC1,-56.3*,?,?,20.6µM*,?,?
CCCCn1c(=O)c(C(=O)NCc2ccccc2)c(O)c2ccccc21,25.8,?,7.1%,16.4µM*,0.3%,-1.2%
Nc1c(Cl)c(Cl)c(Cl)c(Cl)c1Cl,.,-0.9%[92.5 µM],.,-4.9%[92.5 µM],.,.
Cc1nc2c(=O)n(C)c(=O)nc-2n(C)n1,-100.2*,0.411µM*,-7.8%,0.517µM*,1.3µM*,2.59µM*
